Results on seven compounds are retold here after PubChem BioAssay (NCI).

The panel holds about 83,000 compounds, 20% with a hit somewhere; the sample as a whole holds those more often.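 96-well plates, one dose, 48 hours. Percent growth reported; active if below 10.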 A number with no mark means an inactive call. Active and inactive are the calls of the source.

Common to all, as to assay: NCI-60 one-dose screen, 48 h (100 = growth as untreated, 0 = no growth, -100 = all killed)
Settings in all cases: 10 µM unless noted

The subject of assay [1] is MOLT-4 leukemia.
The subject of assay [2] is SR leukemia.
The subject of assay [3] is RPMI-8226 leukemia.
The subject of assay [4] is OVCAR-8 ovarian.
Assay [5] concerns OVCAR-5 ovarian.
Assay [6] has as its system OVCAR-4 ovarian.
In assay [7] the test system is SK-OV-3 ovarian.
Assay [8] relates to IGROV1 ovarian.
Assay [9] relates to OVCAR-3 ovarian.
In assay [10] the test system is HS 578T breast.
The subject of assay [11] is NCI/ADR-RES ovarian.
The test system of assay [12] is T-47D breast.
The subject of assay [13] is BT-549 breast.
The test system of assay [14] is MDA-MB-435 melanoma.
In assay [15] the test system is SW-620 colon.
Assay [16] concerns MCF7 breast.
The subject of assay [17] is HCT-116 colon.
Assay [18] has as its system HCC-2998 colon.
Assay [19] relates to KM12 colon.

`Cc1ccc(Nc2nc3c(s2)C2=CC[C@@H]4[C@H](CC[C@]5(C)C(=O)CC[C@@H]45)[C@@]2(C)CC3)cc1`: the growth in assay [1] was 12.3%; in assay [2] it was 12.9%; in assay [3], -15.8% (active); in assay [4], 58.4%; in [5] it was 72.4%; in assay [6] it was 44.8%. For the same compound, the growth in assay [7] was 36.6%; in assay [8], 65%; in assay [9], 16.7%; in assay [10] it was 28.1%; in assay [11], 57.2%; in assay [12], 43.8%. For the same compound, the growth in assay [13] was 24.7%; in assay [14], 44.3%; in assay [15], 0.485% (active); in [16], 13.9%; in assay [17], -25.4% (active); in assay [18], 78.2%. The growth in assay [19] was 34.7%.
Take `COc1ccc(/C=C\c2cc(OC)c(OC)c(OC)c2)cc1OCC(=O)Nc1nc2ccc(C(F)(F)F)cc2s1`: the growth in assay [1] was 16.3%; in assay [2], 26.5%; in assay [3], 21.2%; in [4], 17.5%; in assay [5] it was 94.1%; in assay [6] it was 57.4%. The growth in [7] was 10.8%; in [8] it was 19.3%; in assay [9], -51.8% (active); in [10] it was -8.14% (active); in [11], -11.8% (active); in assay [12] it was 37.7%. The growth in assay [13] was 43.1%; in assay [14], -34.9% (active); in [15], 28.3%; in assay [16], 15.1%; in assay [17], 13.8%; in assay [18] it was 64.7%. Further, the growth in assay [19] is 17.9%.
With `Cc1c(O)c(CN(CCCl)CCCl)cc(CN(CCCl)CCCl)c1O`, the growth was 75.2% in assay [1]; 4.03% (active) in assay [2]; 86.8% in assay [3]; 90.4% in [4]; 97.9% in [5]; 83.9% in assay [6]. Also, the growth in assay [7] was 102%; in [8], 87.4%; in assay [9], 101%; in assay [10] it was 86.3%; in [11] it was 103%; in assay [12], 79.3%. The growth was 99.1% in [13]; 96.8% in [14]; 67.9% in [15]; 67.5% in assay [16]; 84% in assay [17]; 90.6% in [18].
For the compound `CCCCC1(CCC)C(=O)NC(=S)NC1=O`, the growth is 96.8% in assay [1]; 126% in assay [2]; 104% in assay [3]; 128% in [4]; 102% in assay [5]; 95.9% in assay [6]. For the same compound, the growth is 109% in assay [7]; 87.9% in [8]; 93.3% in assay [9]; 111% in [10]; 102% in assay [11]; 92.3% in [12]. The growth in [13] is 107%; in [14], 116%; in assay [15], 109%; in assay [16], 95.7%; in [17], 99.2%; in assay [18], 106%. Also, the growth in [19] is 109%.
With `CC1=C2[C@@H](CC1)[C@]1(C)O[C@@](C(C)C)(C[C@H]1O)[C@H]2OC(=O)C1CC1c1ccccc1` (some centres not stated), the growth in assay [1] was 63.4%; in [2], 92.4%; in [3] it was 58.2%; in assay [4] it was 71.8%; in [5], 97.5%; in [6] it was 91.8%. The growth was 90.6% in assay [7]; 96.2% in assay [8]; 100% in assay [9]; 95.5% in assay [10]; 77.4% in assay [11]; 53.4% in [12]. The growth in assay [13] is 81.4%; in assay [14], 98.4%; in assay [15], 101%; in assay [16], 92.2%; in assay [17], 90.7%; in [18], 115%. For the same compound, the growth in assay [19] is 92%.
Regarding `CC[C@H](C)[C@H](NC(=O)c1nccn1C)C(=O)N(C)[C@H](C[C@@H](OC(C)=O)c1nc(C(=O)N[C@@H](Cc2ccccc2)C[C@H](C)C(=O)OC)cs1)C(C)C`, the growth is 15.9% in [1]; 14.2% in assay [2]; 24.6% in [3]; 16.3% in [4]; 38% in [5]; 48.4% in assay [6]. For the same compound, the growth in [7] was 19.4%; in [8], 35.6%; in assay [9], -19.8% (active); in assay [10], 20.6%; in assay [11] it was 16.5%; in [12] it was 47.9%. The growth in assay [13] is 0.0991% (active); in assay [14], -48% (active); in assay [15], 26.1%; in [16], 17.5%; in [17], 3.27% (active); in assay [18], 31.5%. Further, the growth in assay [19] is 11.1%.
Regarding `O=C([O][Hg][CH2]C1OCCOC1[CH2][Hg][O]C(=O)c1ccccc1)c1ccccc1` (configuration not stated), the growth is -8.85% (active) in [1]; 2.54% (active) in [2]; 12.3% in [3]; 90% in assay [4]; 112% in assay [5]; -89.2% (active) in assay [6]. The growth was 122% in [7]; 46.3% in [8]; -98.2% (active) in [9]; 113% in [10]; 28.7% in assay [11]; -64.1% (active) in assay [12]. The growth in assay [13] is 75.5%; in assay [14], 93.6%; in assay [15], -82.4% (active); in [16] it was -31.7% (active); in assay [17], -95.2% (active); in [18], 108%. Moreover, in assay [19], the growth was 107%.
